{
  "source": "PubChem BioAssay (NCI)",
  "note": "Values joined by “and” are separate entries in the source; they are usually repeats but may differ in a detail not shown here. Identical values can stand only once. Compounds without any hit were thinned out: in the full panel of roughly 83,000, 20% have a hit.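 For each line, cells grew in 96-well plates with the test compound present at a single concentration for 48 hours.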 Values without a mark were called inactive. Active and inactive are the calls of the source. Rule for the calls: active = growth percent below 10; inactive = the rest.",
  "data": [
    {"test_system": "MDA-MB-468 breast", "assay": "NCI-60 one-dose screen, 48 h (100 = growth as untreated, 0 = no growth, -100 = all killed)", "details": "10 µM unless noted", "values": [
      {"smiles": "COc1cc(/C=N/NC(=O)c2cn(C3CC3)c3c(OC)c(N4CC5CCCNC5C4)c(F)cc3c2=O)ccc1O", "note": "(stereo not given)", "growth": "54.8%"},
      {"smiles": "CCCCCCCCCCCCCCCCOc1ccccc1NC(=O)CC(C)=O", "growth": "111%"},
      {"smiles": "COc1cc([C@H](C)c2ccc3ccccc3c2)cc(OC)c1OC", "growth": "47.3%"},
      {"smiles": "Oc1ccc(/C=N/NC(=S)Nc2ccccc2)nc1", "growth": "-37.7% (active)"},
      {"smiles": "CCN1CCN(CCNc2nccc(-c3c(-c4cccc(O)c4)nc4sccn34)n2)S1(=O)=O", "growth": "86.7% and 81.1%"},
      {"smiles": "CC(=O)OCCOc1cc(Cl)c(Cl)cc1Cl", "growth": "93.9%"},
      {"smiles": "O=C(NNc1nc2cc(F)c(F)cc2n2cccc12)c1ncccn1", "growth": "3.66% (active)"},
      {"smiles": "CCOc1cc2c(Cl)ncnc2c(OCC)c1OCC", "growth": "-51.3% (active)"},
      {"smiles": "COc1cc(-c2cc(C(=O)N3CCN(C(=O)c4ccccc4NCc4ccco4)CC3)nc3cc(-c4ccccc4)nn23)cc(OC)c1OC", "growth": "0.207% (active)"},
      {"smiles": "C(=N/Nc1ncnc2nc[nH]c12)/c1ccccn1", "growth": "-27.3% (active)"},
      {"smiles": "O=C1c2ccccc2NC(c2cn(-c3ccccc3)nc2-c2cccnc2)N1Cc1ccccc1", "note": "(stereo not given)", "growth": "102%"},
      {"smiles": "CCOc1ccccc1NC(=O)CCC(=O)OC", "growth": "99.7%"},
      {"smiles": "CCOC(=O)c1c(NC(=O)c2cccc(C(F)(F)F)c2)sc2cc(O)ccc12", "growth": "85.4%"},
      {"smiles": "O=C(Nc1ccc(CN2CCOCC2)cc1)c1ccc(-c2cc(Cl)ccc2Cl)o1", "growth": "-56.1% (active)"},
      {"smiles": "CCOC(=O)c1c(C)oc2ncnc(N3CCN(C(=O)COc4ccc(SC)cc4)CC3)c12", "growth": "81.9%"}
    ]}
  ]
}
